This note sets out measurements from PubChem BioAssay (NCI).

Holding throughout (experiment): NCI-60 one-dose screen, 48 h (100 = growth as untreated, 0 = no growth, -100 = all killed)
One assay has as its system SK-MEL-2 melanoma. The settings on record: 10 µM unless noted.
Another assay deals with EKVX NSCLC. The note with it: 10 µM unless noted.
In a further assay the test system is SN12C renal. The note with it: 10 µM unless noted.
The subject of another assay is UO-31 renal. The note with it: 10 µM unless noted.
Another assay relates to TK-10 renal. The note with it: 10 µM unless noted.
Another assay relates to ACHN renal. The settings on record: 10 µM unless noted.
The subject of a further assay is CAKI-1 renal. The settings on record: 10 µM.
The test system of another assay is A498 renal. The settings on record: 10 µM unless noted.
Another assay has as its system CCRF-CEM leukemia. The settings on record: 10 µM unless noted.
The next assay relates to MOLT-4 leukemia. The settings on record: 10 µM unless noted.
The test system of a further assay is SR leukemia. The note with it: 10 µM unless noted.
The next assay concerns RPMI-8226 leukemia. The note with it: 10 µM unless noted.
In the next assay the test system is OVCAR-8 ovarian. The settings on record: 10 µM unless noted.
A further assay concerns OVCAR-5 ovarian. The note with it: 10 µM unless noted.
The test system of another assay is OVCAR-4 ovarian. The note with it: 10 µM unless noted.
For another assay, the system named is SK-OV-3 ovarian. The note with it: 10 µM unless noted.
A further assay has as its system IGROV1 ovarian. The note with it: 10 µM unless noted.
The next assay concerns OVCAR-3 ovarian. The note with it: 10 µM unless noted.
The subject of the next assay is HS 578T breast. The settings on record: 10 µM unless noted.
Another assay has as its system NCI/ADR-RES ovarian. The settings on record: 10 µM unless noted.

The panel holds about 83,000 compounds, 20% with a hit somewhere; the sample as a whole holds those more often.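 Each cell line was grown in a 96-well plate and treated with one concentration of compound for 48 hours. Values below 10 were considered active.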 Unmarked numbers belong to inactive results. Activity calls are given as the source filed them.

Consider `Oc1ccc(CSc2nnc(-c3ccc(Oc4ccccc4)cc3)o2)c2cccnc12`, for which the growth with SK-MEL-2 melanoma was 39.9%; in the assay with EKVX NSCLC, 23.6%; in the assay on SN12C renal it was 23.8%; with UO-31 renal it was 2.75% (active); in the assay on TK-10 renal it was 34.8%; with ACHN renal, -2.93% (active). The growth is 60.3% with CAKI-1 renal; 78.9% with A498 renal; 16% in the assay on CCRF-CEM leukemia; 26.9% in the assay on MOLT-4 leukemia; 32.2% with SR leukemia; 23.5% in the assay on RPMI-8226 leukemia. Further, the growth in the assay on OVCAR-8 ovarian is 24.2%; in the assay with OVCAR-5 ovarian it was 48.3%; in the assay on OVCAR-4 ovarian, -36.5% (active); with SK-OV-3 ovarian it was 22%; in the assay with IGROV1 ovarian, 26.1%; with OVCAR-3 ovarian, -28.7% (active). The growth was 10.4% in the assay on HS 578T breast and 12.6% in the assay on NCI/ADR-RES ovarian.
Turning to `COc1ccc(/C=N/Nc2nc(Nc3ccccc3)nc(Nc3ccc(S(N)(=O)=O)cc3)n2)cc1`, the growth with SK-MEL-2 melanoma is 68.9%; in the assay with EKVX NSCLC it was 88.5%; in the assay on SN12C renal, 80.2%; in the assay on UO-31 renal, 77.9%; in the assay with TK-10 renal, 107%; in the assay with ACHN renal, 75.2%. In addition, the growth is 76% in the assay on CAKI-1 renal; 61.7% in the assay on A498 renal; 45.9% with CCRF-CEM leukemia; 44.5% in the assay with MOLT-4 leukemia; 48.5% in the assay on SR leukemia; 47.7% in the assay on RPMI-8226 leukemia. Besides, the growth is 67.6% with OVCAR-8 ovarian; 85.6% in the assay on OVCAR-5 ovarian; 66.2% in the assay on OVCAR-4 ovarian; 105% with SK-OV-3 ovarian; 58.7% in the assay with IGROV1 ovarian; 58.3% in the assay with HS 578T breast. For the same compound, the growth in the assay with NCI/ADR-RES ovarian was 96.3%.
Regarding `Cc1[nH]nc2ccc(-c3nc4cnc(N5CCN(C)CC5)cn4c3Nc3ccc(F)cc3Br)cc12`, the growth was 91.1% with SK-MEL-2 melanoma; 86.1% with EKVX NSCLC; 29.9% in the assay on SN12C renal; 50.4% in the assay with UO-31 renal; 65% in the assay with TK-10 renal; 48.3% in the assay on ACHN renal. Besides, the growth is 21% in the assay on CAKI-1 renal; 82.3% in the assay on A498 renal; 3.21% (active) in the assay with CCRF-CEM leukemia; 39.4% with MOLT-4 leukemia; 4.63% (active) with SR leukemia; -6.49% (active) with RPMI-8226 leukemia. Further, the growth in the assay on OVCAR-8 ovarian was 6.47% (active); in the assay with OVCAR-5 ovarian, 80.3%; in the assay on OVCAR-4 ovarian, 64.6%; with SK-OV-3 ovarian, 97.4%; in the assay on IGROV1 ovarian it was 59.7%; in the assay with OVCAR-3 ovarian it was 10.5%. In addition, the growth in the assay with HS 578T breast was 91.5%; with NCI/ADR-RES ovarian, 49.4%.
Regarding `CCN(CC)CCN1C(=O)c2c(c3c4cccnc4[nH]c3c3ccc4ccccc4c23)C1=O`, the growth in the assay on SK-MEL-2 melanoma is 107%; with EKVX NSCLC, 89%; with SN12C renal, 71.9%; with UO-31 renal, 53.2%; in the assay on TK-10 renal, 121%; in the assay with ACHN renal it was 35.9%. Moreover, the growth in the assay with CAKI-1 renal is 46.5%; in the assay on A498 renal, 77.3%; in the assay on CCRF-CEM leukemia it was 21.9%; in the assay with MOLT-4 leukemia, 12.8%; with SR leukemia, 3.65% (active); in the assay with RPMI-8226 leukemia it was 73.1%. Besides, the growth is 62.3% with OVCAR-8 ovarian; 111% in the assay with OVCAR-5 ovarian; 102% with OVCAR-4 ovarian; 64.4% in the assay on SK-OV-3 ovarian; 55% with IGROV1 ovarian; 109% in the assay with HS 578T breast. For the same compound, the growth with NCI/ADR-RES ovarian is 55.5%.
With `CNC(=O)c1cc(Oc2ccc3nc(NC(=O)c4ccc(CN5CCN(C)CC5)c(C(F)(F)F)c4)sc3c2)ccn1`, the growth in the assay with SK-MEL-2 melanoma is 98.7%; in the assay with EKVX NSCLC, 59.3%; with SN12C renal, 76.4%; in the assay on UO-31 renal, 58.5%; in the assay with TK-10 renal, 104%; with ACHN renal, 76.9%. Also, the growth is 53.3% with CAKI-1 renal; 80.3% in the assay with A498 renal; 49.9% with CCRF-CEM leukemia; 39.2% with MOLT-4 leukemia; -4.18% (active) in the assay on SR leukemia; 19.6% with RPMI-8226 leukemia. Besides, the growth is 73.8% with OVCAR-8 ovarian; 80.7% in the assay on OVCAR-5 ovarian; 52.4% with OVCAR-4 ovarian; 87.1% with SK-OV-3 ovarian; 80.1% in the assay with IGROV1 ovarian; 52.9% in the assay with HS 578T breast. Besides, the growth with NCI/ADR-RES ovarian is 78%.
Consider `COc1ccc(/C=N\NC(=O)c2ccc3nc(-c4ccc(Br)cc4)[nH]c3c2)cc1`, for which the growth in the assay with SK-MEL-2 melanoma is 96.9%; with EKVX NSCLC, 39.6%; in the assay with SN12C renal it was 17.1%; in the assay with UO-31 renal, 75.9%; with TK-10 renal, 51.6%; in the assay on ACHN renal, 35.1%. In addition, the growth with CAKI-1 renal is 35%; with A498 renal, 82%; with CCRF-CEM leukemia it was 53.2%; in the assay on MOLT-4 leukemia, 61.9%; in the assay with SR leukemia it was 11.8%; in the assay with RPMI-8226 leukemia, 42.1%. The growth was 13.6% in the assay on OVCAR-8 ovarian; 79.2% with OVCAR-5 ovarian; 12.5% in the assay on OVCAR-4 ovarian; 62.8% with SK-OV-3 ovarian; 20% with IGROV1 ovarian; 14.8% with HS 578T breast. The growth in the assay with NCI/ADR-RES ovarian was 75.2%.
